Most compounds without a hit are left out; they make up all but 8.1% or so of the library.
KB-3-1 tox – KB-3-1 parental cell cytotoxicity | KB-3-1 viability, CellTiter-Glo ATP luminescence, 72 h | Potency, µM (series often up to 46.1 µM), usual class: cytotoxic | 1.4% of 400,000 active | AID 1347075; note: nearly all actives have a fitted effect of over 60% in size
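Parental KB-3-1 viability, qHTS format: 72 h compound exposure, 37 °C; CellTiter-Glo; media-only wells and DMSO plates as controls; concentration-effect fits on corrected data.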
ELG1 DNA repair – ELG1-dependent DNA repair inhibition; HEK293T ELG1-luciferase reporter, luminescence, 16 h; DNA damage induced by 5-fluorouridine; Potency, µM (highest dose often 46.1 µM), actives largely listed as inhibitors; 2.3% of 330,000 active; note: nearly all actives have a fitted effect of over 55% in size
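In this reporter screen, reduction of luminescence relative to DMSO vehicle indicated activity. Compounds and 5-fluorouridine were added together to 2,000 cells per well, incubated for 16 hr at 37 °C, then developed with ONE-Glo.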
SW480 rereplic – induces DNA re-replication in SW480 colon adenocarcinoma cells; SW480 DNA re-replication, Hoechst DNA content imaging, 48 h; Potency, µM (titrated, usually from 46.1 µM), actives largely listed as activators; 1.8% of 340,000 active; AID 624297; note: nearly all actives have a fitted effect of over 55% in size
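SW480 cells exposed to compounds for 48 hr at 37 C, 5% CO2, then Hoechst-stained 40 min. Nuclear DNA content imaged by fluorescence scanning (405 nm excitation, 500-530 nm emission); re-replication scored as increased high-intensity nuclei.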
KB-V1 MDR tox – KB-V1 MDR subline cytotoxicity | KB-V1 MDR cells viability, CellTiter-Glo, 72 h | Potency, µM (doses to about 46.1 µM), most hits filed as cytotoxic | 3.4% of 400,000 active | AID 1347076; note: nearly all actives have a fitted effect of over 60% in size
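qHTS viability screen in drug-selected KB-V1 MDR cells: 72 h compound treatment at 37 degrees C, ATP luminescence end point.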
MCF10A rereplic – induces DNA re-replication in MCF 10a normal breast cells; Potency, µM (doses to about 46.1 µM), usual class: activators; 2.9% of 350,000 active; MCF 10A DNA re-replication, Hoechst nuclear intensity, 48 h; note: nearly all actives have a fitted effect of over 50% in size
Large screens that a line does not name were inactive. Calls come from the whole dose curve; as a rule, active = well fitted curve in the direction sought with a large enough effect; inconclusive = small, poorly fitted or top-dose-only effect, or another doubt; inactive = no such curve, though single readings can be large; an effect the other way counts as inactive or inconclusive.

O=C(N/N=C/c1ccc(Br)s1)c1ccco1	ELG1 DNA repair inconclusive
COc1ccc(OC)c(NC(=O)COC(=O)c2c3c(nc4ccccc24)CCCC3)c1	KB-3-1 tox 26µM, ELG1 DNA repair 12µM, KB-V1 MDR tox 26µM, MCF10A rereplic inconclusive
O=C(NCCN1CCC(n2c(=O)[nH]c3ccccc32)CC1)c1cc(F)cc(F)c1	none (no result: ELG1 DNA repair, SW480 rereplic, MCF10A rereplic)
COc1ccc2[nH]c3nc(SCc4nnc(-c5ccccc5)o4)nnc3c2c1	ELG1 DNA repair 16µM
Cc1ccc(NC(=O)OC(C)N2CCCCC2)cc1NC(=O)OC(C)N1CCCCC1 (stereo unspecified)	KB-V1 MDR tox inconclusive (no result: ELG1 DNA repair)
O=c1c2ccccc2sc2ccccc12	KB-3-1 tox inconclusive, KB-V1 MDR tox inconclusive (no result: ELG1 DNA repair)
O=C(NCCO)c1cccc(Nc2nc(-c3ccccc3)c3cc(Cl)ccc3n2)c1	ELG1 DNA repair inconclusive, SW480 rereplic 16.4µM, KB-V1 MDR tox 16.4µM, MCF10A rereplic inconclusive
CCOc1ccc(/C=C/C(=O)c2cc(Br)ccc(=O)c2O)cc1	KB-3-1 tox inconclusive, SW480 rereplic inconclusive, KB-V1 MDR tox 10µM, MCF10A rereplic 9.2µM
O=C(Nc1ncc(Cc2ccc(Cl)cc2Cl)s1)c1ccc([N+](=O)[O-])cc1	KB-3-1 tox 5.8µM, KB-V1 MDR tox inconclusive
Cc1cccc(C)c1NC(=O)COC(=O)C1Cc2ccccc2CN1C(=O)c1ccccc1 (stereo unspecified)	KB-V1 MDR tox 8.2µM
CCOc1ccccc1C(=O)OCC(=O)Nc1cc(S(=O)(=O)N2CCOCC2)ccc1C	ELG1 DNA repair inconclusive
CCOc1ccc(NC(=O)c2cccc(OC(=S)N3CCC(C)CC3)c2)cc1	KB-V1 MDR tox 18.4µM
COCCCNC(=S)N1CCN(c2nc(-c3ccccc3)cs2)CC1	ELG1 DNA repair inconclusive, MCF10A rereplic 15µM
CC(=O)N1Cc2ccccc2C(C)CC12CCCCC2 (stereo unspecified)	KB-V1 MDR tox 16µM
CCCCCn1nc(C(=O)N2CCc3ccccc32)c2ccccc2c1=O	KB-3-1 tox inconclusive, ELG1 DNA repair 11µM
O=C1N(c2ccccc2C(F)(F)F)O[C@@]1(c1ccccc1)C1CCCCC1	ELG1 DNA repair inconclusive, SW480 rereplic inconclusive, MCF10A rereplic 20.6µM
CCOc1ccc(CCNC(=O)C2CCN(S(=O)(=O)N3CCC(C)CC3)CC2)cc1OCC	ELG1 DNA repair inconclusive, KB-V1 MDR tox 2.6µM
COCCN1CCN(C(=O)c2cc(COc3ccc(Cl)cc3OC)on2)CC1	ELG1 DNA repair inconclusive, KB-V1 MDR tox inconclusive
CCCC(=O)NC(=S)Nc1cccc2c(O)cccc12	SW480 rereplic inconclusive
CC(=O)C(C(C)=O)C(NC(=O)c1cccnc1)(C(F)(F)F)C(F)(F)F	SW480 rereplic inconclusive, MCF10A rereplic 21µM
COCCC(=O)N1CCC(Oc2ccc(C(=O)NC3Cc4ccccc4C3)cc2)CC1	KB-V1 MDR tox 4.11µM
N#Cc1ccc(NC(=O)COC(=O)C2Cc3ccccc3CN2C(=O)c2ccccc2)cc1 (stereo unspecified)	ELG1 DNA repair 10.3µM
Cc1ccc(CNC(=O)c2ccc3c(c2)CCN3S(=O)(=O)c2ccc(Br)cc2)cc1	none (no result: ELG1 DNA repair, SW480 rereplic, MCF10A rereplic)
O=C(Cn1cnc2c(cnn2-c2ccccc2)c1=O)N1CCN(c2ccc(F)cc2)CC1	KB-V1 MDR tox inconclusive
O=c1cc(COc2ccccc2Cl)nc2scc(-c3ccccc3)n12	none (no result: ELG1 DNA repair, SW480 rereplic, MCF10A rereplic)
CCOc1ccc(/C=N/NC(=O)c2[nH]c3ccc(C)cc3c2C)cc1	MCF10A rereplic inconclusive
COCC(C)NC(C(=O)Nc1ccc(Cl)c([N+](=O)[O-])c1)c1ccccc1 (stereo unspecified)	KB-V1 MDR tox 16µM
CC(C)CC(COCc1cccc(Cl)c1)N1CCN(C(=O)c2cccc(C(F)(F)F)c2)CCC1=O (stereo unspecified)	SW480 rereplic inconclusive
CCCOc1ccc(NC(=O)C2CC(=O)N/C(=N/N=C(\C)CCc3ccc4c(c3)OCO4)S2)cc1 (stereo unspecified)	MCF10A rereplic inconclusive
Cc1cc(=O)[nH]c(SCc2csc(-c3ccccc3)n2)n1	KB-V1 MDR tox 23µM
Cc1ccccc1N1CC(C(=O)Nc2ccncc2)CC1=O (stereo unspecified)	none
CCC(C)(C)C1CCC2(CC1)NC(=O)N(CC(=O)N(C)Cc1ccc3c(c1)OCCO3)C2=O (stereo unspecified)	KB-3-1 tox inconclusive, ELG1 DNA repair 12µM, MCF10A rereplic inconclusive
CCC(=O)N(C1=C(NC)C(=O)c2ccccc2C1=O)C(C)C	KB-3-1 tox 2.6µM, ELG1 DNA repair inconclusive, SW480 rereplic inconclusive, KB-V1 MDR tox inconclusive, MCF10A rereplic 5.8µM
